D2 ag-1 = D2 dopamine receptor (human) agonism; activation, % at 2 µM; 0.53% of 340,000 active; HEK293 T-REx D2 cells, calcium flux agonist mode;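 active means activation over 3 SD above normal in the single-dose calcium agonist read, cut at about 30% in these data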
Target sequence (P14416 whole entry, looked up): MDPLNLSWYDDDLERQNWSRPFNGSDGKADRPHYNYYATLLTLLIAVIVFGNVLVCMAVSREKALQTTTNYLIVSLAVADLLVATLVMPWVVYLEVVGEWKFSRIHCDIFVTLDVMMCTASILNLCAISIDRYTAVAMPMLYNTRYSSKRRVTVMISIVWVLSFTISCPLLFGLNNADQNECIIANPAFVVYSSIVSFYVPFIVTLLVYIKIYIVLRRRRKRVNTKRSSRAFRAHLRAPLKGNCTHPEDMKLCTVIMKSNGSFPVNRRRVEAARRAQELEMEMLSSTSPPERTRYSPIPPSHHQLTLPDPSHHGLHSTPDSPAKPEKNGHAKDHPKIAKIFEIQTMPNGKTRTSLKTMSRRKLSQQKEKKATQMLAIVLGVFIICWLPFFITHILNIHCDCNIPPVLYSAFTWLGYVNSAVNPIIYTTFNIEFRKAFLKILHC
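Agonism scored from kinetic calcium signal (1 read/sec, 180 s) following compound pin transfer, after a 10 s baseline. Cells: HEK293 Trex line expressing inducible D2 receptor coupled to calcium, dye-loaded after overnight culture at 30 C.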
D2 antagonist = D2 dopamine receptor (human) antagonism. 2% of 340,000 active. P14416. inhibition, % at 10 µM. HEK293 TREx D2 cells, calcium flux, dopamine EC80; in the data active means inhibition above about 30%; inactive means below that, where a call was filed
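HEK293 T-REx D2 cells, tet-induced, calcium dye no-wash. Cpd pintool add, 180 s kinetic, then EC80 DA, 180 s kinetic. Ca flux read.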
D2 ag-2 = activates the human D2 dopamine receptor. P14416. DiscoveRx PathHunter D2 beta-arrestin, luminescence, 90 min; 100% = 57 uM dopamine signal. activation, % (concentration not given with the values). 0.084% of 360,000 active. AID 624465; in the data active means activation above about 40%; inconclusive means between about 15% and that limit
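DiscoveRx PathHunter D2 beta-arrestin cells (2,100/well) attached overnight, then compound-stimulated 90 min at 37 C in HBSS/10 mM HEPES/0.1% Tween-20 buffer; beta-galactosidase complementation read by luminescence after 1 h at ambient temperature. Dopamine 57 uM final (EC100) as control.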
D2 PAM-1 = human D2 receptor positive allosteric modulation; P14416; DiscoveRx D2 beta-arrestin cells, luminescence, 90 min; 100% = 57 uM dopamine signal; potentiation, % (concentration not given with the values); 0.23% of 360,000 active; AID 624464; in the data active means potentiation above about 50%; inconclusive means mostly about 30% to 49%
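PathHunter D2 cells, attached overnight at 37 deg C, received compound in DMSO plus dopamine at EC20 (50 nM final) for 90 min at 37 deg C. Beta-arrestin recruitment was read as luminescence after 1 h with detection reagent at ambient temperature.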
D2 PAM-2 = positively modulates the human D2 dopamine receptor allosterically; 0.34% of 340,000 active; HEK293 T-REx D2, calcium flux, EC20 dopamine potentiation; potentiation, % at 10 µM; P14416;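 active means potentiation over 3 SD above the plate norm, cut at about 30% in these data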
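Tetracycline-induced Hek293 Trex D2 cells, force-coupled to calcium, loaded with no-wash calcium dye. Compound added with 180 s kinetic read for agonism, then EC20 dopamine and a further 180 s read for potentiation.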
D3 ag = confirmation of human D3 dopamine receptor agonists, beta-arrestin. shares compounds with D2 ag-1. DiscoveRx D3 beta-arrestin cells, luminescence, 90 min. Potency, µM (doses to about 76.9 µM), most hits filed as activators. 4% of 2,300 active. AID 720506; further: nearly all actives have a fitted effect of over 70% in size
D2 ag-3 = activates human D2 dopamine receptor in D3 counterscreen | shares compounds with D2 ag-1 | DiscoveRx PathHunter D2 beta-arrestin, luminescence, 90 min; response scale: percent relative to full dopamine signal | Potency, µM (highest dose often 76.9 µM), hits mostly activators | 5.9% of 2,300 active | AID 720507; further: nearly all actives have a fitted effect of over 70% in size
Large screens that a line does not name were inactive (follow-up assays come after a bar, where shown). Hits are enriched below; roughly 2.4% of the tested compounds scored in any of these assays. Unless noted, the call rests on the fitted dose curve; in most records, active means well fitted activation curve with a large enough effect; inconclusive means small, poorly fitted or top-dose-only effect; inactive means flat fitted curve, though single readings scatter.

N/C(=N\OC(=O)c1cccc(Br)c1)c1ccccc1	D2 PAM-1 inconclusive
CN(CC(=O)Nc1ccc(Cl)c(C(F)(F)F)c1)C(=O)C1CC(=O)N(CCc2ccccc2)C1 (stereo not given)	none | D3 ag inactive | D2 ag-3 inactive
O=C(CN1CCN(c2ccccc2)CC1)Nc1ccc(Oc2ccccc2)cc1	D2 ag-1 55, D2 antagonist 58 | D3 ag inconclusive | D2 ag-3 inconclusive
NC(=O)CC(NC(=O)Cc1ccc(Br)cc1)c1ccc(NC2CCN(Cc3ccccc3)CC2)c([N+](=O)[O-])c1 (stereo not given)	none
O=C(CCN1CCN(c2ccccc2)CC1)NNC(=O)Cc1c(F)cccc1Cl	D2 ag-1 79, D2 antagonist 60 | D3 ag inconclusive | D2 ag-3 inactive
CCc1cccc(CC)c1NC(=S)NCCc1ccc(O)c(O)c1	D2 ag-1 36 | D3 ag 40µM | D2 ag-3 inconclusive
Cc1ccc(CCNC(=O)C2CCN(Cc3nc(-c4ccccc4C)oc3C)CC2)cc1	none (no result: D2 antagonist, D2 ag-2, D2 PAM-1)
O=S(=O)(c1ccc(F)cc1)N1CCN(CC(O)COCc2cccs2)CC1 (stereo not given)	none
O=C(c1ccco1)N1CCN(c2ccc(F)cc2)CC1	none
CC(C)C(NC(=O)CCN1C(=O)c2ccccc2C1=O)c1ccccc1 (stereo not given)	none | D3 ag inactive | D2 ag-3 inactive
O=C(Nc1ncccn1)c1ccc([N+](=O)[O-])cc1	none (no result: D2 ag-1, D2 antagonist, D2 PAM-2)
CCOC(=O)c1scc(-c2ccc(C)cc2)c1S(=O)(=O)N1CCN(c2ccccc2F)CC1	none (no result: D2 antagonist, D2 ag-2, D2 PAM-1)
Cc1nc(-c2cc(C#N)c(=O)[nH]c2C)cs1	none
CCC(C(=O)N1CCN(Cc2ccc3c(c2)OCO3)CC1)n1c(=O)[nH]c2ccccc2c1=O (stereo not given)	D2 ag-1 46 | D3 ag inactive | D2 ag-3 inactive
COc1ccccc1N1CCN(Cc2ccsc2)CC1	D2 ag-1 55.9, D2 antagonist 103.8 | D3 ag inactive | D2 ag-3 inactive
CC(C)(C)OC(=O)N[C@H](C(=O)OC(C)(C)C)c1ccc2ccccc2c1	none | D3 ag inactive | D2 ag-3 inactive
Cc1ccc(S(=O)(=O)Nc2cc3c(cc2NCc2ccccc2)n(C)c(=O)n3C)c(C)c1	none (no result: D2 antagonist, D2 ag-2, D2 PAM-1, D2 PAM-2)
Cc1cnc(C(=O)Nc2ccc(S(=O)(=O)NCC(C)C)cc2)cn1	D2 antagonist 36 | D3 ag inactive | D2 ag-3 inactive
O=C(CCc1ccccc1)NCCc1csc(-c2cccc(F)c2)n1	none (no result: D2 antagonist, D2 ag-2, D2 PAM-1)
Cc1ccc(C)c(NC(=O)CCc2c(C)n(C)c3cc(-c4ccccc4C)nn3c2=O)c1	none (no result: D2 antagonist, D2 ag-2, D2 PAM-1)
C=C(C)CN1C(=O)C(=O)N(CC(=C)C)C1=O	D2 ag-1 90.0 | D3 ag inactive | D2 ag-3 inactive
Cc1ccc(-c2nc3sc(CCNS(=O)(=O)c4cc(F)ccc4F)c(C)n3n2)cc1	none (no result: D2 antagonist, D2 ag-2, D2 PAM-1)
CC1=C(C(=O)N(C)C)CC(CC(=O)NCCCCc2ccccc2)C(=O)N1CCCN1CCCC1=O (stereo not given)	none (no result: D2 ag-1, D2 antagonist, D2 PAM-2)
CC(=O)NCCn1c(SCc2ccc(C)cc2)nc2ccccc2c1=O	none
COc1ccc([C@H]2CC(=O)C=C(c3cccc(OCc4ccccc4)c3)C2)cc1	none | D3 ag inactive | D2 ag-3 inactive
Cc1cccc(-c2nc(CSc3nncn4c3cc3sccc34)c(C)o2)c1	none (no result: D2 antagonist, D2 ag-2, D2 PAM-1)
CN(C)S(=O)(=O)c1cccc(NC(=O)CSc2ncnc3ccccc23)c1	none (no result: D2 ag-1, D2 antagonist, D2 PAM-2) | D3 ag inconclusive | D2 ag-3 inconclusive
O=C(C1=C(O)C(=O)N(c2nc3ccc(Cl)cc3s2)C1c1ccco1)c1ccco1 (stereo not given)	none
CCOc1ccc(C(=O)Nc2nnc(C)s2)cc1OCC	none

Screening results from PubChem.
